The values below come from ChEMBL document CHEMBL1157539, “Thousands of chemical starting points for antimalarial lead identification” (Nature, 2010).

Type in all cases: functional
For test [1], the system named is Plasmodium falciparum. The test can be described thus: GSK_TCMDC: Inhibition of Plasmodium falciparum 3D7 in whole red blood cells, using parasite LDH activity as an index of growth. Test compounds present at 2uM.
The test system of test [2] is Plasmodium falciparum. The test can be described thus: GSK_TCMDC: Inhibition of Plasmodium falciparum Dd2 in whole red blood cells, using parasite LDH activity as an index of growth. Test compounds present at 2uM.
Test [3] relates to HepG2. The test can be described thus: GSK_TCMDC: Percent inhibition of human HepG2 cell line. Test compounds present at 10uM.

By Inhibition is commonly meant the share of the control response that was lost under treatment. High values mean a response far below the control, low ones a response near the control.

The structures appear in SMILES notation.

Take `Cn1c(-c2ccccc2)cc2c3c(N)nc(N)nc3ccc21`: the Inhibition in test [1] was found to be 100%; in test [2], 30%; in test [3], 27%.
As to `Cc1ccccc1OCC(O)CN1CCC(C2CCN(CC(O)COc3ccccc3C)CC2)CC1` (centres undefined), the Inhibition in test [1] is 100%; in test [2], 51%; in test [3] it was 12%.
The corresponding values for `COc1ccc(F)cc1-c1ccccc1CNC(=O)c1cnn(-c2ccc([N+](=O)[O-])cc2)c1C(F)(F)F` are 89%, 75% and 0%.
The corresponding values for `Cc1cccc2nc(-c3ccc(-c4ccc(CNCc5ccccc5)cc4)cc3)[nH]c12.O=C(O)C(F)(F)F` are 99%, 90% and 5%.
The corresponding values for `Cc1ccc(Nc2nc(N/N=C/c3ccccc3[N+](=O)[O-])nc(Nc3ccc([N+](=O)[O-])cc3)n2)cc1C` are 100%, 81% and 4%.
On to `Fc1ccc2cc(C=Cc3ccncc3)[nH]c2c1`, for which the Inhibition was 100% in test [1], 89% in test [2] and 0% in test [3].
As to `O=C(/C=C/c1ccc(Cl)c(Cl)c1)NCCCCCN1CCC(NC(=O)Nc2ccc(Cl)c(Cl)c2)CC1`, the Inhibition in test [1] turned out to be 100%; in test [2], 1%; in test [3], 23%.
The corresponding values for `N#Cc1ccc(CN2CCC(Oc3ccc(NC(=O)c4cccs4)cc3Cl)CC2)cc1.O=C(O)C(F)(F)F` are 95%, 96% and 26%.
The corresponding values for `COc1ccccc1C(=O)Nc1cccc(N2CCC(NCc3ccc(-n4cccn4)cc3)CC2)c1` are 86%, 30% and 9%.
Turning to `O=C(O)C(F)(F)F.Oc1ccc(-c2nc3c(N4CCN(Cc5ccccc5)CC4)cccc3n2C2CCNCC2)cc1`, the figures for the Inhibition in test [1], in test [2] and in test [3] were 85%, 7% and 0%, respectively.
For `CCOC(=O)CCCOc1cc(Cc2cnc(N)nc2N)cc(OC)c1OC`, the results for the Inhibition in test [1], in test [2] and in test [3] were 97%, 3% and 12%, respectively.
The matching figures for `CCN(CC)CCN(Cc1ccc(-c2ccc(C(F)(F)F)cc2)cc1)C(=O)Cn1c(CCc2ccc(F)c(F)c2)nc(=O)c2ccccc21.O=C(O)C(O)C(O)C(=O)O`: 99%, 62% and 31%.
Turning to `O=c1cc(NCCCN(Cc2cc3c(Cl)cc(Cl)cc3[nH]2)Cc2cc3c(Cl)cc(Cl)cc3[nH]2)[nH]c2ccccc12`, the Inhibition amounted to 87% in test [1], 80% in test [2] and 23% in test [3].
Consider `COc1ccc2nc(Nc3nc4cnccc4[nH]3)sc2c1`, for which the figures for the Inhibition in test [1], in test [2] and in test [3] were 88%, 26% and 8%, respectively.
The matching figures for `CC(NC(=O)c1ccc(O)c(-c2ccc(Cl)c(Cl)c2)c1)C(=O)NCCN1CCCCC1` (centres undefined): 97%, 3% and 0%.
Regarding `Cc1cccc2nc(-c3cccc(-c4cccc(NC(=O)CNc5ccc(C(N)=O)cc5)c4)c3)[nH]c12`, the figures for the Inhibition in test [1], in test [2] and in test [3] were 100%, 56% and 15%, respectively.
The matching figures for `COc1ccc(Cc2cnc3nc(N)nc(N)c3c2C)cc1.Cl`: 90%, 96% and 65%.
Regarding `COc1ccc(CN2CCN(Cc3cc(Cl)ccc3O)CC2CCO)c(C)c1C` (centres undefined), the results for the Inhibition in test [1], in test [2] and in test [3] were 94%, 76% and 1%, respectively.
As for `Cc1nnc2c(NC(=O)NC3CCCC3)cc3cc(-c4ccc(CN5CCCCC5)cc4)ccc3n12`, the figures for the Inhibition in test [1], in test [2] and in test [3] were 99%, 93% and 100%, respectively.
The matching figures for `COc1ccc2nccc(NC(=O)C3(O)CCC(NCc4ncc5c(c4Cl)OCCO5)CC3)c2n1.Cl` (centres undefined): 83%, 59% and 21%.
For `O=C(N[C@H]1CCN(Cc2ccc(OC3CCN(Cc4ccccc4)CC3)c(Cl)c2)C1)c1ccc(Cl)c(Cl)c1.O=C(O)C(F)(F)F`, the Inhibition in test [1] was found to be 99%; in test [2], 11%; in test [3] it was 59%.
The matching figures for `O=[N+]([O-])c1ccc(C=NNc2nc(Nc3ccccc3)nc(Nc3ccccc3)n2)o1`: 94%, 61% and 5%.
For `O=C(O)C(F)(F)F.c1cc(-c2ccc(CNCCCN3CCOCC3)cc2)cc(-c2nc3ccccc3[nH]2)c1`, the Inhibition in test [1] is reported as 100%; in test [2] it was 0%; in test [3] it was 26%.
The matching figures for `CC(C)n1c(CC2CCN(CC3CCN(C(=O)/C=C/c4ccc(Cl)c(Cl)c4)CC3)CC2)nc2ccccc21`: 100%, 23% and 19%.
As for `CC(O)C(=O)O.CCOc1ccc2nc3cc(N)ccc3c(N)c2c1`, the results for the Inhibition in test [1], in test [2] and in test [3] were 98%, 70% and 8%, respectively.
On to `Cl.Fc1cc(Cl)ccc1Nc1ccnc2cc(-c3ccc(CN4CCNCC4)o3)ccc12`, for which the Inhibition in test [1] is listed as 100%; in test [2], 99%; in test [3], 16%.
The corresponding values for `COc1ccc2c(NN=Cc3ccncc3)ccnc2c1` are 95%, 6% and 0%.
For the molecule `Cc1cc(C(=O)N[C@H]2CCN(Cc3ccc(OCCCN(C)C)cc3)C2)ccc1Br.O=C(O)C(F)(F)F`, the results for the Inhibition in test [1], in test [2] and in test [3] were 97%, 62% and 88%, respectively.
